# DRD3 antagonist: antagonists of human D3 dopamine receptor. 2.5% of 360,000 active. AID 652054. D3R cells, DiscoveRx beta-arrestin luminescence, antagonist mode; hits give low values. max response, negative = inhibition, %. P35462; in the data active means max response below about -50%; inconclusive means no clear call, values can overlap the other calls; further: on the % scale 0 is the no-effect control and ±100 the full control effect
# Target sequence (P35462 whole entry, looked up): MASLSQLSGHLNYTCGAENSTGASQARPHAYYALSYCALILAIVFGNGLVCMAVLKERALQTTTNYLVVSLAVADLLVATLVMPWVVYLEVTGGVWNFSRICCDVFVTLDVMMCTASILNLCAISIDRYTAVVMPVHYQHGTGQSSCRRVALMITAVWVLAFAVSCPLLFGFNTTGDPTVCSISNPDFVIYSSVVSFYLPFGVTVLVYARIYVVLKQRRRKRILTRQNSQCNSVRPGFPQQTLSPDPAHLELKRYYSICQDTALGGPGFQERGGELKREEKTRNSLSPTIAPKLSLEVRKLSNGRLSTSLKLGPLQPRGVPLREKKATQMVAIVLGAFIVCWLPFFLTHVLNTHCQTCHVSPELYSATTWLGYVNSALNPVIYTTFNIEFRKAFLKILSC
#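 Cells expressing the human receptor were seeded at 1500 cells/well, incubated overnight at 37 degrees C in 5% CO2, then exposed to library compounds with dopamine controls for 90 minutes at 37 degrees C before luminescent detection.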
# BRCA1 expr up: increases BRCA1 expression; MCF7-BRCA1-FFLuc reporter, luminescence, 48 h; response scale: scaled: vehicle 0%, 10 µM genistein 100%; Potency, µM (highest dose often 46.1 µM), for inactives: top-dose activation, most hits filed as activators; 1.1% of 380,000 active; AID 624202; further: potency means the concentration at half of the fitted maximal effect; nearly all actives have a fitted effect of over 80% in size
#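 MCF7 cells carrying a BRCA1-firefly luciferase reporter (2000 cells/well, phenol-red free MEM) were attached for 2 h at 37 °C, then given compounds for 48 h. Luminescence was read 15 min after luciferase reagent; activity normalized to genistein (10 microM) and DMSO.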
# RGS4 inh: inhibitors of human regulator of G protein signaling 4; P49798; Transcreener GDP fluorescence polarization, RGS4-accelerated GTP hydrolysis; Potency, µM (highest dose often 114 µM), for inactives: at the highest dose activity change, negative = inhibition, actives largely listed as inhibitors; 0.039% of 390,000 active; AID 504845; further: potency means the concentration at half of the fitted maximal effect; on the % scale 0 is the no-effect control and ±100 the full control effect; nearly all actives have a fitted effect of over 75% in size
# Target sequence (P49798 whole entry, looked up): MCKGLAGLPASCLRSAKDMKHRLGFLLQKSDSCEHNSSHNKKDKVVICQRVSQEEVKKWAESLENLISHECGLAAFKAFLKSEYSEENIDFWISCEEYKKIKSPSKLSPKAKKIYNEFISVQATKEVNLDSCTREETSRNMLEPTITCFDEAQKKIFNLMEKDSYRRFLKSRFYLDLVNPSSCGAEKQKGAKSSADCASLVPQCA
#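 MLSMR compounds (23 nl, pin-transferred) preincubated 10 min at room temperature with a 500nM (2x) first reagent, then RGS4 at 900nM (2x) plus Transcreener GDP mix added; fluorescence polarization (620/688 nm) read before and after 90 min at 30 °C.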
# B2AR arrestin: recruits beta-arrestin to the human beta2-adrenergic receptor; Potency, µM (doses to about 46.1 µM), for inactives: at the highest dose activation, actives largely listed as activators; AID 492947; 0.02% of 330,000 active; P07550; beta-arrestin recruitment to beta2AR, cell-based reporter;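 further: potency means the concentration at half of the fitted maximal effect; 0% = DMSO controls and full agonism = EC100 isoproterenol or metaproterenol; nearly all actives have a fitted effect of over 65% in size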
# PTHR1 ag: activates the human parathyroid hormone receptor PTHR1; Q03431; HEK293 GP2 PTHR1 cells, GloSensor cAMP luminescence, 1 h; Potency, µM (highest dose often 115 µM), inactives show top-dose activation, actives largely listed as activators; 0.075% of 410,000 active; further: potency means the concentration at half of the fitted maximal effect; nearly all actives have a fitted effect of over 55% in size
#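 HEK-293-derived GP2 cells expressing PTHR1 and a GloSensor cAMP reporter, 3,000/well, plated overnight, given luciferin plus IBMX (each 0.5 mM as added) for 1 h at 37 °C, then compound for 1 h at 37 °C. Luminescence was read after 15 min at room temperature.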
# D3 ag: agonists of human D3 dopamine receptor; P35462; D3R DiscoveRx beta-arrestin cells, luminescence, 90 min; max activation, %; 0.58% of 410,000 active; AID 652048; in the data active means max activation above about 30%; further: 0% is about no effect
#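 Agonist mode: compounds and dopamine controls were applied to plated cells for 90 min at 37 degrees C after an overnight attachment at 1500 cells/well. Luminescent read-out followed 30 - 60 minutes at room temperature with DiscoveRx detection reagent.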
# An asterisk follows results filed as active; i = inactive; ? = inconclusive; · = no result given; [ ] = remark or other dose. Compounds with a hit are over-represented: about 3.7% of the library has one in this group of screens. Unless noted, the call rests on the fitted dose curve; in most records, active means well fitted curve in the direction sought with a large enough effect; inconclusive means small, poorly fitted or top-dose-only effect, or another doubt; inactive means no such curve, though single readings can be large; an effect the other way counts as inactive or inconclusive.
SMILES,DRD3 antagonist,BRCA1 expr up,RGS4 inh,B2AR arrestin,PTHR1 ag,D3 ag
CC(=O)O/N=C(\N)c1ccc(-c2csnn2)cc1,11,11µM*,8%,-1%,-15%,5
O=C(Cn1nnc(-c2ccc3c(c2)OCO3)n1)Nc1ccccc1C(=O)O,-18,11µM*,-10%,-1%,-26%,1
COc1ccc(Br)cc1/C=N/N1CCN(Cc2ccccc2)CC1,3,-21%,-43%,1%,-24%,-18
O=C(Cn1ncc(Cl)c(Cl)c1=O)N1CCN(Cc2ccccc2)CC1,-63*,-80%,-23%,0%,-23%,-7
Oc1cnc2ccccc2c1CN1CCOCC1,-77*,-2%,7%,-1%,-8%[57.5 µM],-3
O=C(NCCN1CCC(n2c(=O)[nH]c3ccccc32)CC1)c1ccncc1,-107*,-20%,·,·,-45%,-16
Cc1nc2ccc(C(=O)OCc3ccccc3Br)cc2nc1C,4,7.1µM*,16%,0%,-2%,2
CCOc1ccc(NC(=O)C(=O)NCCN2CCN(S(=O)(=O)c3ccccc3)CC2)cc1,-1,2%,?,0%,i,0
Cc1cccc2sc(NS(=O)(=O)c3ccccc3)nc12,-64*,17%,7%,-1%,i,-2
O=C(CN1CCN(c2ccccn2)CC1)Nc1ccc(OCc2ccccc2)cc1,13,0%,8%,0%,-46%,50*
COc1ccc(-c2nc(-c3ccc(NC(=O)c4ccc(Br)o4)cc3)no2)cc1OC,61,-38%,-6%,0%,-15%,38*
CCOCCn1c(COc2ccc(C)cc2)nc2ccccc21,-12,?,-5%,0%,i,1
CCOc1ccc(Cl)cc1CNCCNCC(C)O (stereo not given),-71*,0%,-8%,0%,i,-33
Cc1ccc(C)c(S(=O)(=O)N2CCN(C(=O)c3cc(S(=O)(=O)NCc4ccccc4)ccc3C)CC2)c1,-4,-32%,37%,0%,-15%,0
Cc1nn(CC(=O)O)c(C)c1N,2,-13%,-2%,0%,i,8
COc1ccc(CC(C)N2CCN(Cc3ccccc3)CC2)c(OC)c1 (stereo not given),-84*,-29%,-5%,0%,-15%,-39
Cc1cccc(CS(=O)(=O)c2ncc(Cl)c(C(=O)Nc3nnc(C(C)C)s3)n2)c1,-62*,-33%,?,-1%,-22%,-20
COc1ccccc1N=C1NC(=O)/C(=C/c2ccc(N(C)C)cc2)S1,-95*,-5%,-23%,0%,-16%,-13
COc1ccccc1-c1nn2c(-c3ccccc3Cl)nnc2s1,·,·,·,0%,·,·
Cc1ccccc1-c1cnc(C(O)c2c(C)cccc2C)[nH]1 (stereo not given),-52*,3%,·,·,-38%,-15
O=C(CN1CCC(n2nnc3cc(F)ccc32)CC1)NC1CCCCC1,-86*,-3%,-27%,-4%,-1%[57.5 µM],-4
COc1ccc(Br)cc1/C=C/C(=O)Nc1ccc2ccccc2c1,-1,-43%,-13%,1%,-6%,-10
N#Cc1cccc(OCCCN2CCC(C(O)(c3ccccc3)c3ccccc3)CC2)c1,-86*,-20%,·,·,i,-11
O=C(Nc1ccccc1)Nc1cccc(C(F)(F)F)c1,15,30%,-8%,0%,-18%,4
OC(COCc1cccs1)CN1CCN(c2cccc(Cl)c2)CC1 (stereo not given),-56*,-28%,-25%,-1%,-16%,-6
SMILES,DRD3 antagonist,BRCA1 expr up,RGS4 inh,B2AR arrestin,PTHR1 ag,D3 ag
CCC1Nc2ncnc(N3CCN(c4ccccc4)CC3)c2N(Cc2ccc(OC)cc2)C1=O (stereo not given),-149*,-5%,-11%,0%,i,-56
Cn1c(SCC(=O)N/N=C/C=C/c2ccccc2[N+](=O)[O-])nc2ccccc21,1,-43%,-28%,0%,-7%,-2
CCCCNc1ccc(/C=C2\C=Cc3ccccc32)cc1,·,6.3µM*,·,·,·,·
CCc1nc2c(OCC3CCCCC3)cccn2c1N(C)C(=O)c1ccccc1F,-57*,-9%,·,·,-24%,-4
Cc1ccc(OCCCCNC2CCCCC2)c(C)c1,-79*,-69%,4%[11.4 µM],0%,-13%,-16
Cc1ccc(F)cc1C(=O)N1CCCC(c2cc(C(=O)Nc3ccccc3Cl)no2)C1 (stereo not given),8,26%,·,·,-43%,6
O=C1C=CC(n2cc(F)c(=O)[nH]c2=O)O1 (stereo not given),7,-40%,·,·,-31%,0
Cc1ccc(C(=O)Nc2nnc([C@H]3C[C@H](O)[C@@H](CO)O3)s2)cc1,-77*,15%,·,·,-10%,-15
C[C@@H]1CN([C@H](C)CO)C(=O)CCCn2nncc2CO[C@H]1CN(C)S(=O)(=O)c1ccc2ccccc2c1,-4,1%,·,·,-21%,-8
CCCS(=O)(=O)N1CCCC(C(=O)NCCc2ccc(Cl)cc2)C1 (stereo not given),-63*,-8%,-17%,0%,-9%[57.5 µM],-8
CCN(CCCc1ccccc1)CCCc1ccccc1,-96*,11%,15%,-1%,9%,-84
COc1ccc(C(=O)NCCS(=O)(=O)NC2CCCC2)cc1,-11,-15%,-15%,5%,i,-18
COc1cc2c(cc1OC)CN(Cc1cc(=O)oc3cc(C)c(Cl)cc13)CC2,-5,-12%,7%,0%,i,11
O=C(CCC(=O)Nc1ccc(F)cc1)N/N=C/c1cc([N+](=O)[O-])ccc1O,-70*,-14%,6%,0%,-8%,-17
CCOc1ccccc1NC(=O)N1CCc2cc(S(=O)(=O)N3CCC(C)CC3)ccc21,·,·,10%,·,-24%,-4
CCCS(=O)(=O)N1CCN(CC2CC3C=CC2C3)CC1 (stereo not given),-21,-8%,-9%[11.4 µM],-1%,i,-6
O=C(C#Cc1ccccc1)c1ccccc1,-65*,-84%,·,·,-21%,-9
COc1ccc(Cc2c(C3CCCCC3)nc3c(C)cc(Br)cn23)c(C)c1,7,-46%,·,·,-12%,9
Cc1cccc(-c2noc(-c3ccccc3NC(=O)C3CC(=O)N(c4ccccc4C)C3)n2)c1 (stereo not given),·,·,16%,·,16%,-6
O=c1c2ccccc2nc2n1CC/C2=C\N1CCN(c2ccc([N+](=O)[O-])cc2)CC1,-8,21%,-17%,·,i,-23
c1ccc2c(c1)CC(CN1CCNCC1)O2 (stereo not given),-3,13%,2%,1%,i,7

# Source: PubChem BioAssay (National Center for Advancing Translational Sciences (NCATS))
